The text below walks through data of PubChem BioAssay.

Inconclusive results are not listed. Activity calls are given as the source filed them.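 The calls were made as follows, unless noted: active = RAM network inhibition above 8.4% in each of two replicates, 3 SD over the compound average; inconclusive = above 8.4% inhibition in only one replicate; inactive = 8.4% inhibition or less in each replicate.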

Assay [1] can be described thus: reducers of endogenous Her2 protein level, primary screen, SKBR3 breast tumor cells, AlphaScreen, ATP viability (AID 461;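 active = Her2 level under about 52% in both replicate screens, with viability over 70% of control, limit read from the data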;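 as to Her2 level: lower value means less Her2 protein in the cells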;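 as to viability: percent of carrier control wells set as 100% viability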). The following applies: 18-24 h, measured here: SKBR3 viability, ATP luminescence, at 10 µM.
Assay [2] has as its target Receptor tyrosine-protein kinase erbB-2 (Homo sapiens) (UniProt P04626). Described as above. The note with it: 18-24 h, at 10 µM, stronger effect = lower value.
A short description of assay [3]: SK-BR-3 cell growth inhibitors, pilot screen, 24 h, human (AID 572;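 active = viability at or below 10% of carrier control in both of two separate runs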;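 also: compound exposure lasted between 18 and 24 h rather than exactly 24 h; 100% = carrier-treated control wells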). The following applies: SK-BR-3 viability, CellTiter-Glo luminescence, at 10 µM, stronger effect = lower value.
The nature of assay [4]: HUVEC growth inhibition – cell-based, human, primary screen (AID 575;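 active = viability at or below 30% in both replicate assays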;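 also: 100% = median of untreated cell wells with 0.1% DMSO on each plate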). The following applies: HUVEC proliferation, CellTiter-Glo luminescence, 72 h; at 10 µM; stronger effect = lower value. A general note: In ATP-based viability assays light output follows the ATP content of the culture.
Assay [5] in a line: growth inhibitors of H69AR lung tumor, primary screen, human, duplicate replicates (AID 580;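 active = viability at or under a set limit in both replicates, limit being median viability minus 3 SD, cut at about 48% in these data, passing the limit was not always enough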;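 also: 100% = mean luminescence of untreated wells and 0% = no signal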). The note with it: H69AR lung tumor cells viability, ATP luminescence, 72 h; at 10 µM; stronger effect = lower value.
Assay [6] in a line: reversal of MRP1-mediated doxorubicin resistance, pilot screen, H69AR cells, doxorubicin co-treatment (AID 601;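 active = viability loss from added drug above about 55%, and viability with drug at most 40%, in both replicates, limit read from the data, passing the limit was not always enough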). The following applies: CellTiter-Glo, 72 h, at 10 µM; for differential viability (reversal): stronger effect = higher value.
A short description of assay [7]: 384-well plate pilot, post-Golgi transport modulator project, inhibition of yeast transport mutant growth (AID 636; in the data active = inhibition above about 31%). The following applies: absorbance 615 nm, about 18 h, stronger effect = higher value.
Assay [8] is described as follows: growth suppression of yeast trafficking mutant, preliminary HTS, modulators of trafficking downstream of Golgi apparatus project, 1536-format plate, OD 615 nm (AID 637; in the data active = inhibition above about 30%). The note with it: yeast transport mutant growth, absorbance 615 nm, 18 h; stronger effect = higher value.
Assay [9] is described as follows: OD615 S. cerevisiae growth inhibition, permissive medium, pilot counter-assay, permissive growth control for S. cerevisiae lifespan shortening project (AID 705;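 active = growth inhibition above 25% in both replicates, a cutoff set 3 SD above the mean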). The note with it: OD615, 24 h, at 10 µM, stronger effect = higher value.
Assay [10] is described as follows: Restrictive medium S. cerevisiae growth inhibition, OD615, pilot screen of yeast lifespan reduction project, restrictive growth control (AID 706;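 active = growth inhibition above a set limit, 3 SD over mean compound inhibition, in both replicates, cut at about 43% in these data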;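 also: modified DeaD lifespan yeast strain shifted to restrictive glucose medium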). The following applies: OD615, 48 h, at 10 µM, stronger effect = higher value.
Assay [11] can be described thus: viability gain of MRP-1-high H69AR cells under doxorubicin, pilot screen, MRP-1 activator project, CellTiter-Glo, duplicate (AID 807;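 active = viability increase at or above a cutoff of the median across tested compounds plus 3 SD, cut at about 8.5% in these data, passing the limit was not always enough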;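 also: compound pretreatment 18-22 h then 72 h combined with doxorubicin; 0% = doxorubicin alone and 100% = vehicle without doxorubicin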). The following applies: H69AR viability with doxorubicin, CellTiter-Glo luminescence; at 10 µM; stronger effect = higher value.
The nature of assay [12]: growth suppression of beta-catenin knockout HCT116, pilot screen, human colon tumor cells (AID 823;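 active = cell viability at or below a set limit in both duplicate runs, the limit being the all-compound median minus 4 SD, cut at about 23% in these data, passing the limit was not always enough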;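 also: 0% = wells killed by 20 µM Hyamine and 100% = untreated DMSO cell wells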). The note with it: CellTiter-Glo, 60 h, at 10 µM, stronger effect = lower value.
Assay [13] in a line: growth suppression of PTEN-deleted HCT116, pilot screen, cell-based, HCT116 clonal line, CellTiter-Glo (AID 824;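 active = viability at or below 27.92% in each of two runs, the all-compound median minus 4 SD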;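 also: 0% = 20 µM Hyamine control and 100% = vehicle cell control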). The note with it: 60 h, at 10 µM, stronger effect = lower value.
Assay [14] can be described thus: inhibitors of the yeast RAM network, pilot screen, dse1pr::URA3 reporter, 5-FOA selection (AID 869;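 active = inhibition over a set limit, the all-compound mean plus 3 SD, in both replicate runs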;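 also: 0% = DMSO wells with no growth and 100% = 10 µM 1-NA-PP1 with full growth; RAM network block rescues cells from 5-FOA so hits raise OD615 growth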). The following applies: S. cerevisiae dse1pr::URA3 5-FOA growth, OD615, 2 d; at 10 µM; stronger effect = higher value; strain carries analog-sensitive mutant Cbk1 kinase.
Assay [15] is described as follows: RAM signaling pathway blockade in yeast – S. cerevisiae, Pdr1DBD-CYC8 efflux-inhibited sensitized strain, primary screen (AID 1298).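 Also: 0% = DMSO untreated cells without growth and 100% = 10 µM 1-NA-PP1 full growth; higher means more yeast growth rescued from 5-FOA killing.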 The following applies: S. cerevisiae cbk1-as DSE1-URA3 strain, 5-FOA growth OD615, 2 d; at 50 µM; stronger effect = higher value.
Where [16] appears, read: H69AR cells + 2 uM doxorubicin, measured here: viability with 2 uM doxorubicin, stronger effect = lower value.
Setting [17] is: H69AR cells, compound alone cytotoxicity.

Chain of Receptor tyrosine-protein kinase erbB-2 (Homo sapiens) (P04626 whole entry, looked up): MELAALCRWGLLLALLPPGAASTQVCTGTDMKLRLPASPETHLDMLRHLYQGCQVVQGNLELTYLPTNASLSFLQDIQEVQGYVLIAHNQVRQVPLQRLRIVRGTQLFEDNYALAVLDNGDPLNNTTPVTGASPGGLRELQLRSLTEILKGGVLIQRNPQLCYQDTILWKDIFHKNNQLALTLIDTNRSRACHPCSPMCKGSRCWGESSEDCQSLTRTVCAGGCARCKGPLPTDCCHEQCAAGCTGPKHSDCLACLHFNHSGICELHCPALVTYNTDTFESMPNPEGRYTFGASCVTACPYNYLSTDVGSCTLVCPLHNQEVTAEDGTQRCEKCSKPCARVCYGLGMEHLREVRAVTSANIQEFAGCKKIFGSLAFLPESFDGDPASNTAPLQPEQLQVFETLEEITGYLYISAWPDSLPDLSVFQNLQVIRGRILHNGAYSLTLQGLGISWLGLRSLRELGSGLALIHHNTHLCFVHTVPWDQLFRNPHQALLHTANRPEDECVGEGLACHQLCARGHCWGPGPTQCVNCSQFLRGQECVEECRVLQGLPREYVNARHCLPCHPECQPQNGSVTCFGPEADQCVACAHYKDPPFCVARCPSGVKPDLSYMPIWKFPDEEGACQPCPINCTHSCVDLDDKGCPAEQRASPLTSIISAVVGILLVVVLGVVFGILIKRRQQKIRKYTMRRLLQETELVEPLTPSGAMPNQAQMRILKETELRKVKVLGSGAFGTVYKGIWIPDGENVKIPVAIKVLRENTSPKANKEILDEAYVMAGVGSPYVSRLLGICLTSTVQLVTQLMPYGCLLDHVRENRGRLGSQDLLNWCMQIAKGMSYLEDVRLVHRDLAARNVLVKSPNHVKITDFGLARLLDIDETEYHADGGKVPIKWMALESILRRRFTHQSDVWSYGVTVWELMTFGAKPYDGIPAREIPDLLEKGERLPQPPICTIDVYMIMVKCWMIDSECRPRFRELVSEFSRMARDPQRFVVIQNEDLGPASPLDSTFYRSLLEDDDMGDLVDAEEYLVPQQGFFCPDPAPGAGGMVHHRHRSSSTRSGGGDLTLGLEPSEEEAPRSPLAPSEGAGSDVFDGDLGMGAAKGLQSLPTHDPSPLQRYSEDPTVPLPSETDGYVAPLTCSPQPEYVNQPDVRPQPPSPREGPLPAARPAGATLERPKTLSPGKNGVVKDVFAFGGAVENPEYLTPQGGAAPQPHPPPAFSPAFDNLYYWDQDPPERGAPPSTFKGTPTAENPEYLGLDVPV

In general, viability refers to a read-out of living cells in per cent, often relative to untreated cells. The term inhibition denotes the relative decrease from the control value, in per cent. `CCOc1ccc(N(C(C)C(=O)NC2CCCCCC2)S(C)(=O)=O)cc1` (stereo not given): the viability in [1] was 90.5%; in [3] it was 90.5% (inactive); in assay [4], 101% (inactive); in assay [5] it was 94.1% (inactive); in assay [6] (setting [16]), 92.7%; in [6] (setting [17]), 94.1%. Moreover, the viability in assay [12] is 100% (inactive); in assay [13], 90.6% (inactive). In addition, the Her2 level in assay [2] was 98.5% (inactive). The differential viability (reversal) in assay [6] (H69AR cells + 2 uM doxorubicin) is 1.44% (inactive). In addition, the inhibition in assay [7] is -2.69% (inactive); in assay [8] it was -3.83% (inactive); in assay [14] it was 2.62% (inactive). For the same compound, the growth inhibition is -1.18% (inactive) in assay [9] and -21% (inactive) in [10]. For the same compound, the viability increase in assay [11] is -2.2% (inactive). In addition, the RAM network inhibition in [15] is 6.94% (inactive).

Take `CCN1CCN(C(=O)C2CCN(C(=O)c3cc4sccc4n3CC)CC2)CC1`: the viability is 104% in [1]; 104% (inactive) in assay [3]; 115% (inactive) in assay [4]; 83% (inactive) in [5]; 98.3% in assay [6] (setting [16]); 83% in [6] (setting [17]). The viability was 105% (inactive) in assay [12] and 95.5% (inactive) in assay [13]. In addition, the Her2 level in [2] is 104% (inactive). The differential viability (reversal) in assay [6] (H69AR cells + 2 uM doxorubicin) is -15.3% (inactive). In addition, the results for the inhibition in [7], in assay [8] and in assay [14] were -5.07% (inactive), 3.67% (inactive) and 0.53% (inactive), respectively. Further, the values for the growth inhibition in assay [9] and in assay [10] were -13.3% (inactive) and -13.5% (inactive), respectively. Further, the viability increase in assay [11] is -1.69% (inactive). Besides, in assay [15], the RAM network inhibition was 0.58% (inactive).

For `CC1(C)CC(=O)C=C(Nc2ccc(OCC(F)(F)C(F)F)cc2)C1`, the viability in assay [1] is 95%; in assay [3], 95% (inactive); in assay [4] it was 92.8% (inactive); in [5], 103% (inactive); in assay [6] (setting [16]), 89.9%; in assay [6] (setting [17]), 103%. Besides, the viability is 89.5% (inactive) in assay [12] and 90.2% (inactive) in [13]. The Her2 level in assay [2] is 104% (inactive). Moreover, in assay [6] (H69AR cells + 2 uM doxorubicin), the differential viability (reversal) is 12.9% (inactive). In addition, the inhibition is 0.38% (inactive) in assay [7], -12.3% (inactive) in assay [8] and -0.6% (inactive) in [14]. Also, the growth inhibition is -3.99% (inactive) in assay [9] and 5.75% (inactive) in [10]. Moreover, the viability increase in assay [11] was 1.17% (inactive). Further, the RAM network inhibition in assay [15] is 3.07% (inactive).

`Cn1c(=O)oc2cc(S(=O)(=O)NC3CCN(Cc4ccccc4)CC3)ccc21`: the viability is 103% in assay [1]; 103% (inactive) in [3]; 90.9% (inactive) in assay [4]; 108% (inactive) in [5]; 93.2% in assay [6] (setting [16]); 108% in [6] (setting [17]). Besides, the viability is 92% (inactive) in [12] and 94.7% (inactive) in assay [13]. Moreover, in [2], the Her2 level was 96% (inactive). Moreover, the differential viability (reversal) in assay [6] (H69AR cells + 2 uM doxorubicin) is 14.4% (inactive). For the same compound, the inhibition is -0.51% (inactive) in assay [7], -1.17% (inactive) in assay [8] and 1.28% (inactive) in [14]. The growth inhibition in [9] is -5.47% (inactive); in assay [10], -3.98% (inactive). In addition, the viability increase in [11] was -1.57% (inactive). Also, the RAM network inhibition in assay [15] is 3.24% (inactive).

In the case of `CC1Cc2nc(SCC(N)=O)n(Cc3ccccc3)c(=O)c2S1` (stereo not given), the viability is 88.5% in assay [1]; 88.5% (inactive) in assay [3]; 93.7% (inactive) in assay [4]; 88.3% (inactive) in [5]; 79.6% in [6] (setting [16]); 88.3% in assay [6] (setting [17]). Besides, the figures for the viability in assay [12] and in assay [13] were 95.3% (inactive) and 90.9% (inactive), respectively. Besides, the Her2 level in [2] is 100% (inactive). Moreover, the differential viability (reversal) in [6] (H69AR cells + 2 uM doxorubicin) is 8.68% (inactive). In addition, the inhibition in assay [7] was -3.6% (inactive); in assay [8], -4.67% (inactive); in assay [14], 1.32% (inactive). In addition, the growth inhibition in [9] was -18.9% (inactive); in [10] it was -26.3% (inactive). Besides, the viability increase in [11] is -1.84% (inactive). Further, the RAM network inhibition in assay [15] is 1.84% (inactive).
